Our source for the synaptosome phagocytic index values is the supplement of paper PMC12339681.

SMILES strings stand for the structures. Counter-ions that a name gives are not always drawn.

For this assay, the system named is PBMC-derived induced microglia-like cells (piMGLC). The assay is described as follows: synaptosome phagocytic index relative to DMSO control (fraction of DMSO); higher = more phagocytosis. Conditions: concentration: 10 uM (2 uM for compounds listed in Table S2); pretreatment time: 24 h; assay time: 3 h. The procedure:
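PBMC-derived induced microglia-like cells (piMGLCs) in 96-well plates were pretreated for 24 h with CNS-penetrant library compounds (MedChemExpress HY-L028), mostly at 10 uM; Table S2 lists 9 compounds at 2 uM. pHrodo-Red-labelled human iPSC-neuron synaptosomes (3 ug/well) were then added for 3 h, and cells were fixed and imaged by confocal microscopy. Phagocytic index (synaptosome area / cell count, CellProfiler) is a mean over 3 replicate wells on different plates, normalized to the DMSO control. Compounds leaving <10% of DMSO cell count were marked toxic and given no value.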
In the case of `O=S(=O)(CC1CS1)c1ccc(Oc2ccccc2)cc1` (stereo unspecified), the synaptosome phagocytic index was determined as 0.514.

`CN1C[C@H](C(=O)N[C@]2(C)O[C@@]3(O)[C@@H]4CCCN4C(=O)[C@H](Cc4ccccc4)N3C2=O)C[C@@H]2c3cccc4[nH]cc(c34)C[C@H]21` [Dihydroergotamine_(mesylate)]: the synaptosome phagocytic index worked out at 0.976.

As to `CCOC(=O)c1cncn1[C@H](C)c1ccccc1` [Etomidate_(hydrochloride)], the synaptosome phagocytic index was 0.749.

With `O=C(NO)c1cnc(NC2(c3ccccc3)CCC(F)(F)CC2)nc1`, the synaptosome phagocytic index came to 0.867.

Take `CN1CCc2ccccc2C1CNC(=O)c1ccc(Cl)c(Cl)c1` (stereo unspecified): the synaptosome phagocytic index worked out at 0.901.

`NCC1(CC(=O)O)CCCCC1` [Gabapentin]: the synaptosome phagocytic index came out at 0.686.

For `COc1cccc(NCC(F)Cn2c3ccc(Br)cc3c3cc(Br)ccc32)c1` (stereo unspecified), the synaptosome phagocytic index came to 0.0819.

For `CCN(CCCl)Cc1ccccc1Br` [DSP-4_(hydrochloride)], the synaptosome phagocytic index is 1.15.

As to `CNCC/C=C/c1cccnc1` [Rivanicline_hemioxalate], the synaptosome phagocytic index worked out at 0.922.

Consider `Clc1ccc(N2CCN(Cc3c[nH]c4ncccc34)CC2)cc1`, for which the synaptosome phagocytic index was 0.89.

For the compound `COc1cc2c(cc1OC)C1CC(=O)C(CC(C)C)CN1CC2` (stereo unspecified) [Tetrabenazine], the synaptosome phagocytic index worked out at 0.906.

For the compound `CC(C)(NC(=O)O[C@@H]1CN2CCC1CC2)c1csc(-c2ccc(F)cc2)n1` [Ibiglustat], the synaptosome phagocytic index worked out at 1.26.

As to `COc1ccc(OC)c(C(=O)N[C@@H]2CN3CCC2CC3)c1`, the synaptosome phagocytic index amounted to 0.646.

As to `Cc1cccc([C@H](C)c2c[nH]cn2)c1C` [Dexmedetomidine_(hydrochloride)], the synaptosome phagocytic index was 0.931.

Turning to `CN1Cc2cc(Cl)ccc2-n2c(nnc2[C@H]2CC[C@H](Oc3ccccn3)CC2)C1` [Balovaptan], the synaptosome phagocytic index stood at 1.09.

With `CC(C)(NC(=O)O[C@@H]1CN2CCC1CC2)c1csc(-c2ccc(F)cc2)n1` [Ibiglustat_(L-Malic_acid)], the synaptosome phagocytic index was 1.05.

For the compound `NCCc1c[nH]c2ccc(O)cc12` [Serotonin_hydrochloride], the synaptosome phagocytic index came to 0.812.

Consider `CCN(C)C(=O)Oc1cccc([C@H](C)N(C)C)c1` [Rivastigmine], for which the synaptosome phagocytic index was found to be 1.03.

Consider `Cc1sc2c(c1C)C(c1ccc(Cl)cc1)=N[C@@H](CC(=O)OC(C)(C)C)c1nnc(C)n1-2`, for which the synaptosome phagocytic index was found to be 0.3.

On to `CCN(C)C(=O)Oc1cccc([C@H](C)N(C)C)c1` [Rivastigmine_(tartrate)], for which the synaptosome phagocytic index worked out at 1.02.

On to `COc1ccc(C=C2CCCN=C2c2cccnc2)c(OC)c1` [GTS-21_(dihydrochloride)], for which the synaptosome phagocytic index was 0.922.

Regarding `N[C@@H]1C[C@H]1c1ccccc1` [Tranylcypromine_(hemisulfate)], the synaptosome phagocytic index amounted to 0.949.

Consider `FC(F)(F)c1ccc(N2CCNCC2)nc1Cl`, for which the synaptosome phagocytic index turned out to be 1.17.

As for `Cn1c(CCCC(=O)O)nc2cc(N(CCCl)CCCl)ccc21` [Bendamustine_(hydrochloride)], the synaptosome phagocytic index is 0.95.

Turning to `CCOC(=O)c1cncn1[C@H](C)c1ccccc1` [Etomidate], the synaptosome phagocytic index is 0.926.

Consider `Cn1cc(C2=C(c3cn(C4CCN(Cc5ccccn5)CC4)c4ccccc34)C(=O)NC2=O)c2ccccc21` [Enzastaurin], for which the synaptosome phagocytic index is 0.997.

Consider `C1=CC[C@@H](c2cccnc2)NC1` [Anatabine_(dicitrate)], for which the synaptosome phagocytic index was determined as 0.984.

`CNC(=O)ON(C(C)=O)C(=O)NC` [Caracemide]: the synaptosome phagocytic index is 0.78.

Regarding `NCC(CC(=O)O)c1ccc(Cl)cc1` (stereo unspecified) [Baclofen], the synaptosome phagocytic index amounted to 0.783.

For `CN(C)c1cc2c(cc1Sc1nc3c(N)nccc3n1CCNCC(C)(C)C)OCO2` [Debio_0932], the synaptosome phagocytic index came out at 0.767.

With `CC[C@@H](C(N)=O)N1CCCC1=O` [Levetiracetam], the synaptosome phagocytic index was found to be 0.711.

Take `CN(C)C(=O)Oc1ccc[n+](C)c1` [Pyridostigmine_(bromide)]: the synaptosome phagocytic index is 0.814.

As for `COc1ccc(C(CN(C)C)C2(O)CCCCC2)cc1` (stereo unspecified) [Venlafaxine_(hydrochloride)], the synaptosome phagocytic index was found to be 1.02.

Consider `C=C(C)[C@H]1CN[C@H](C(=O)O)[C@H]1CC(=O)O` [Kainic_acid], for which the synaptosome phagocytic index is 0.701.

In the case of `CCC(=O)O[C@H]1CC[C@H]2[C@@H]3CCC4=CC(=O)CC[C@]4(C)[C@H]3CC[C@]12C` [Testosterone_propionate], the synaptosome phagocytic index worked out at 0.807.

As to `C/C(=C\c1csc(C)n1)[C@@H]1C[C@@H]2O[C@]2(C)CCC[C@H](C)[C@H](O)[C@@H](C)C(=O)C(C)(C)[C@@H](O)CC(=O)O1` [Epothilone_B], the synaptosome phagocytic index came to 0.842.
